Screening results (PubChem)
GLP-1R agonist: qHTS of GLP-1 Receptor Agonists; 380,000 tested, 0.007% active; HEK293 GLP-1R CRE-luciferase, luminescence, 4-6 h; cells express a hypersensitive GLP-1R form; Potency, µM (doses to about 45.6 µM), usual class: activators
GLP1R cytotox: qHTS of GLP-1 Receptor Inverse Agonists: Cytotox Screen; HEK293 cAMP-luciferase reporter cells, luminescence, 24 h; Potency, µM (titrated, usually from 38.3 µM), usual class: inhibitors; 410,000 tested, 0.13% active;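 also: loss of luciferase light is scored as toxicity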
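Here, cytotoxicity is scored as loss of luminescence. The MLSMR collection was tested on cells seeded in medium containing 10% Nu serum, with a 24 hr compound exposure preceded by 12 hours of culture.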
GLP1R inv ag: qHTS of GLP-1 Receptor Inverse Agonists (Inhibition Mode). 410,000 tested, 1.6% active. AID 624417, 2012. Glucagon-like peptide 1 receptor (Homo sapiens), P43220. HEK293 GLP-1R CRE-luciferase, luminescence, 24 h; GLP-1R form is constitutively active. Potency, µM (doses to about 38.3 µM), hits mostly inhibitors; also: nearly all actives have a fitted effect of over 55% in size
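Cells are plated, allowed 12 hours at 37 deg C, then treated with compounds for 24 hr before luciferase detection reagent is added and luminescence is read after 12 min at room temperature. The HEK293 line carries constitutively active GLP-1R with a cAMP-responsive reporter.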
PTHR1 agonist: qHTS for PTHR1 Agonists: Primary Screen | AID 743266, 2014 | Potency, µM (titrated, usually from 115 µM), usual class: activators | Parathyroid hormone/parathyroid hormone-related peptide receptor (Homo sapiens), Q03431 | HEK293 GP2 PTHR1 cells, GloSensor cAMP luminescence, 1 h | 410,000 tested, 0.075% active; also: nearly all actives have a fitted effect of over 55% in size
Target sequence (Q03431 whole entry, looked up): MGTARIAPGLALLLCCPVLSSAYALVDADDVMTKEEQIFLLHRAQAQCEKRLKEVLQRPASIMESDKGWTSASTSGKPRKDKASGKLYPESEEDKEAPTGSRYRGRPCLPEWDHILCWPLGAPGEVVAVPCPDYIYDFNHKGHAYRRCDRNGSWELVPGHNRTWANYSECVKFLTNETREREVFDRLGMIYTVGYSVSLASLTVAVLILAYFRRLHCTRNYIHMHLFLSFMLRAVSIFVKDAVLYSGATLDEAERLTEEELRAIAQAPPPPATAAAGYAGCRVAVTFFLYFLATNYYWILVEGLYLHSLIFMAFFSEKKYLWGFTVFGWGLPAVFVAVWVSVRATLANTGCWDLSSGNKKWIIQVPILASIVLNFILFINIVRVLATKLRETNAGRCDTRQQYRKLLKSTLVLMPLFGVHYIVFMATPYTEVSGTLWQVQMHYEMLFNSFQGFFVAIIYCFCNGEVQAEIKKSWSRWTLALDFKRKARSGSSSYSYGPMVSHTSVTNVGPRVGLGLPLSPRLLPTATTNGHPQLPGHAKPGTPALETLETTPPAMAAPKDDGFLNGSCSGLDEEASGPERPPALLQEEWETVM
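HEK-293-derived GP2 cells expressing PTHR1 and a GloSensor cAMP reporter, 3,000/well, plated overnight, given luciferin plus IBMX (each 0.5 mM as added) for 1 h at 37 °C, then compound for 1 h at 37 °C. Luminescence was read after 15 min at room temperature.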
mIDH1 inhibitor: qHTS for Inhibitors of mutant isocitrate dehydrogenase 1 (IDH1): qHTS; Isocitrate dehydrogenase [NADP] cytoplasmic (Homo sapiens), O75874; IDH1-R132H enzyme, NADPH consumption, diaphorase/resazurin fluorescence; Potency, µM (doses to about 76.6 µM), usual class: inhibitors; 390,000 tested, 0.093% active; also: nearly all actives have a fitted effect of over 65% in size
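IDH1-R132H (0.5 ug/mL) preincubated 30 min with compound, then NADPH (0.016 mM) and alpha-KG (2 mM) added; 80 min at RT, pH 7.5. Remaining NADPH coupled via diaphorase/resazurin to fluorescence (540/590 nm); concentration-response curves normalized to no-enzyme control.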
LDHA inh: qHTS assay for inhibitors of human lactate dehydrogenase. activity change, % (values are at about 110 or 230 µM). purified LDHA, NADH/diaphorase-resazurin fluorescence; hits give low values. L-lactate dehydrogenase A chain (Homo sapiens), P00338. 480,000 tested, 0.15% active. AID 1347041, 2019; in the data active = activity change below about -30%; inconclusive = mostly about -25% to -30%
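Remaining NADH was detected by diaphorase (0.133 mg/mL) converting 37 µM resazurin to fluorescent resorufin, read at 0 and 20 minutes. The preceding 5-minute room-temperature reaction used 2 nM LDHA, 0.2 mM sodium pyruvate and 0.06 mM NADH at pH 7.4.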
Of the large screens only hits and unclear results are named; the others gave an inactive call. A selection: hits, their analogues and other compounds. The true share with any hit is near 1.7%. Unless noted, calls follow the shape of the dose curve; as a rule, active = well fitted curve in the direction sought with a large enough effect; inconclusive = small, poorly fitted or top-dose-only effect, or another doubt; inactive = no such curve, though single readings can be large; an effect the other way counts as inactive or inconclusive.

CCC(=O)NC(c1ccccc1)c1c(OC(C)=O)ccc2ccccc12 (stereo unspecified)	GLP1R inv ag inconclusive
CSc1ccc(NC(=O)/C=C/c2cccs2)cc1	none (no result: GLP-1R agonist, GLP1R cytotox, GLP1R inv ag, PTHR1 agonist, mIDH1 inhibitor)
COc1ccccc1NC(=O)CN1CCN(c2ccccc2OC)CC1	GLP1R inv ag inconclusive
CCOc1ccc(NC(=O)c2nc(-c3ccccc3)n(-c3ccc(F)cc3)n2)cc1	none (no result: GLP-1R agonist, GLP1R cytotox, GLP1R inv ag, PTHR1 agonist, mIDH1 inhibitor)
Cc1cccc(C(=O)O/N=C(\N)c2ccccn2)c1	GLP1R cytotox inconclusive, GLP1R inv ag 2µM
CCCc1c(C(=O)N/N=C/C(C)=C/c2ccccc2)nnn1-c1nonc1N	none
O=S(=O)(NC(=NCc1ccccc1)c1ccc(F)cc1)c1ccc(Cl)cc1	GLP1R inv ag 11µM
CCN(CC)CCNC(=O)CCc1c(C)nc2c(c(C)nn2-c2ccc(C)c(C)c2)c1C	GLP1R cytotox inconclusive, GLP1R inv ag 4µM
C[C@@H]1CN([C@@H](C)CO)C(=O)c2ccccc2-c2ccccc2CO[C@@H]1CN(C)S(=O)(=O)c1ccc(C(F)(F)F)cc1	GLP1R inv ag 10µM
O=C(Nc1ccc(NC(=O)N2CCN(c3ccccc3O)CC2)cc1)N1CCN(c2ccccc2O)CC1	GLP1R inv ag 5µM
Cn1nc(C(=O)NCc2ccc(Cl)cc2)c2ccccc2c1=O	none (no result: GLP-1R agonist, GLP1R cytotox, GLP1R inv ag, PTHR1 agonist, mIDH1 inhibitor)
CCc1ccc(CN2CCC(C(=O)Nc3ccc(Oc4ccccc4)nc3)CC2)o1	GLP1R inv ag 8.9µM
O=S(=O)(NCC(c1ccco1)N1CCCCC1)c1ccccc1C(F)(F)F (stereo unspecified)	GLP1R inv ag 10µM
CCn1nc(NS(=O)(=O)c2ccccc2)c2cc3cccc(C)c3nc21	none
O=C1c2ccccc2/C(=C\c2ccc3[nH]ccc3c2)N1c1ccccc1	none
Cc1onc(-c2ccccc2Cl)c1C(=O)Oc1cccc2cccnc12	GLP1R cytotox inconclusive, GLP1R inv ag 13µM
CCc1c(C)sc(NC(=O)CSCC(=O)O)c1C(N)=O	none (no result: GLP-1R agonist, GLP1R cytotox, GLP1R inv ag, PTHR1 agonist, mIDH1 inhibitor)
N#CC1(c2ccccc2)CCN(S(=O)(=O)c2ccc(OC(F)(F)F)cc2)CC1	GLP1R inv ag 10µM
O=[N+]([O-])c1ccc(-c2nc(-c3cccs3)c(-c3cccs3)[nH]2)cc1	GLP1R cytotox inconclusive, GLP1R inv ag 3.2µM
CN(Cc1ccc2c(c1)OCO2)C(=O)CCc1ncc(-c2ccc(F)cc2)o1	none (no result: GLP-1R agonist, GLP1R cytotox, GLP1R inv ag, PTHR1 agonist, mIDH1 inhibitor)
Cc1cc(SCC(=O)N(CCC#N)CCC#N)nc2c(C)cccc12	none (no result: GLP-1R agonist, GLP1R cytotox, GLP1R inv ag, PTHR1 agonist, mIDH1 inhibitor)
Cc1ccc(O)c(-c2cc(-c3ccccc3C)[nH]n2)c1	GLP1R cytotox inconclusive, GLP1R inv ag 5.6µM
COc1ccccc1NC(=O)c1cc2cc(Br)ccc2cc1O	GLP1R inv ag 6.3µM
CN(C)Cc1nc(SCC(=O)Nc2ccc(F)c(F)c2)c2ccccc2n1	none (no result: GLP-1R agonist, GLP1R cytotox, GLP1R inv ag, PTHR1 agonist, mIDH1 inhibitor)
N#Cc1ccc(OCc2cc(Cl)c3c(c2)OCCO3)cc1	none (no result: GLP-1R agonist, GLP1R cytotox, GLP1R inv ag, PTHR1 agonist, mIDH1 inhibitor)
Cc1ccccc1-c1nc(S(=O)(=O)c2ccc(F)cc2)c(N(C)C)o1	none (no result: GLP-1R agonist, GLP1R cytotox, GLP1R inv ag, PTHR1 agonist, mIDH1 inhibitor)
CCCN(CCC)Cc1c(C(=O)N/N=C/C(C)=C\c2ccccc2)nnn1-c1nonc1N	GLP1R inv ag 2.8µM
Cn1cnc2c1c(=O)n(CC(=O)NCc1cccc(Cl)c1)c(=O)n2C	none (no result: GLP-1R agonist, GLP1R cytotox, GLP1R inv ag, PTHR1 agonist, mIDH1 inhibitor)
COc1ccc(Br)cc1/C=N/NC(=O)CNC(=O)C1COc2ccccc2O1 (stereo unspecified)	GLP1R inv ag inconclusive
Cc1ccc(Cl)cc1N1CCN(S(=O)(=O)c2ccc3c(c2)OCCO3)CC1	GLP1R inv ag 10µM
Cc1ccc(Cc2nc3ccccc3nc2SCC(=O)N2CCCCC2)cc1	GLP1R inv ag inconclusive (no result: GLP-1R agonist)
CO/N=C(\Cn1ncc(N2CCCC2)c(Br)c1=O)c1ccc(Cl)cc1	GLP1R inv ag 11µM
Clc1ccc(-c2csc3ncnc(Sc4nnnn4-c4ccccc4)c23)cc1	none (no result: GLP-1R agonist, GLP1R cytotox, GLP1R inv ag, PTHR1 agonist, mIDH1 inhibitor)
